HP1b binding inh – HP1-beta chromodomain-methylated histone interaction inhibition. P83916. AlphaScreen HP1-beta / biotin-H3K9me3 peptide binding. Potency, µM (titrated, usually from 114 µM), inactives show at the top dose activity change, negative = inhibition, hits mostly inhibitors. 0.56% of 390,000 active; further: potency means the concentration at half of the fitted maximal effect; nearly all actives have a fitted effect of over 70% in size
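Compound inhibition of the preformed complex between 50 nM HP1-beta and 50 nM biotinylated H3K9me3 peptide was read by AlphaScreen. Buffer was PBS pH 7.4 with 0.01% Tween-20. Incubations ran 30 min at room temperature, with 10 ug/mL donor/acceptor beads.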
PI5P4Ka inh – PI5P4K alpha (human) kinase inhibition | PI5P4Kalpha enzyme, ADP-Glo luminescence, 60 min; hits give low values | max response, % | 1.2% of 330,000 active | AID 652105; active means max response of -50% or lower; inconclusive means between -30% and -50%; inactive means -30% or higher; further: value at the top dose of about 77 µM; on the % scale 0 is the no-effect control and ±100 the full control effect
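Single end-point luminescence (ADP-Glo) quantified ADP from PI5P4Kalpha turnover; ATP 5 microM final, 1 h at RT, 0.1% CHAPS and 0.28 mM EGTA in HEPES pH 7.4.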
G9a inh – G9a (human) methyltransferase inhibition; Potency, µM (doses to about 102 µM), inactives show top-dose activity, negative = inhibition, actives largely listed as inhibitors; Q96KQ7; G9a H3K9 monomethylation, AlphaScreen, 2 h; AID 504332; 8.8% of 350,000 active; further: potency means the concentration at half of the fitted maximal effect; on the % scale 0 is the no-effect control and ±100 the full control effect; nearly all actives have a fitted effect of over 75% in size
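Enzyme 20 nM + cpd, 15 min RT; add b-H3K9 pep 500 nM / SAM 20 uM; 2 h RT; anti-H3K9me1 Ab 0.5 ug/mL + SA donor / anti-rabbit acceptor beads 20 ug/mL each, 10 min; AlphaScreen read.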
BAZ2B inh – blocks human BAZ2B; AID 504333; 4.4% of 360,000 active; Potency, µM (top dose mostly 114 µM), for the others: at the highest dose activity change, negative = inhibition, hits mostly inhibitors; AlphaScreen BAZ2B-H3K14Ac peptide displacement; Q9UIF8; further: potency means the concentration at half of the fitted maximal effect; on the % scale 0 is the no-effect control and ±100 the full control effect; nearly all actives have a fitted effect of over 60% in size
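AlphaScreen displacement of biotin-H3(5-23)K14Ac peptide (50 nM final) from BAZ2B (50 nM final) in PBS pH 7.4, 0.01% Tween-20; complex preformed 30 min RT, then compounds (top 110 uM) 30 min RT, beads 20 min dark.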
JMJD2A Tudor inh – inhibitors of human JMJD2A Tudor domain; AlphaScreen JMJD2A-Tudor / H3K4me3 peptide binding; Potency, µM (highest dose often 114 µM), inactives show at the highest dose activity change, negative = inhibition, hits mostly inhibitors; 4.4% of 390,000 active; further: potency means the concentration at half of the fitted maximal effect; on the % scale 0 is the no-effect control and ±100 the full control effect; nearly all actives have a fitted effect of over 50% in size
Target sequence (O75164 whole entry, looked up, the tested form may be a part): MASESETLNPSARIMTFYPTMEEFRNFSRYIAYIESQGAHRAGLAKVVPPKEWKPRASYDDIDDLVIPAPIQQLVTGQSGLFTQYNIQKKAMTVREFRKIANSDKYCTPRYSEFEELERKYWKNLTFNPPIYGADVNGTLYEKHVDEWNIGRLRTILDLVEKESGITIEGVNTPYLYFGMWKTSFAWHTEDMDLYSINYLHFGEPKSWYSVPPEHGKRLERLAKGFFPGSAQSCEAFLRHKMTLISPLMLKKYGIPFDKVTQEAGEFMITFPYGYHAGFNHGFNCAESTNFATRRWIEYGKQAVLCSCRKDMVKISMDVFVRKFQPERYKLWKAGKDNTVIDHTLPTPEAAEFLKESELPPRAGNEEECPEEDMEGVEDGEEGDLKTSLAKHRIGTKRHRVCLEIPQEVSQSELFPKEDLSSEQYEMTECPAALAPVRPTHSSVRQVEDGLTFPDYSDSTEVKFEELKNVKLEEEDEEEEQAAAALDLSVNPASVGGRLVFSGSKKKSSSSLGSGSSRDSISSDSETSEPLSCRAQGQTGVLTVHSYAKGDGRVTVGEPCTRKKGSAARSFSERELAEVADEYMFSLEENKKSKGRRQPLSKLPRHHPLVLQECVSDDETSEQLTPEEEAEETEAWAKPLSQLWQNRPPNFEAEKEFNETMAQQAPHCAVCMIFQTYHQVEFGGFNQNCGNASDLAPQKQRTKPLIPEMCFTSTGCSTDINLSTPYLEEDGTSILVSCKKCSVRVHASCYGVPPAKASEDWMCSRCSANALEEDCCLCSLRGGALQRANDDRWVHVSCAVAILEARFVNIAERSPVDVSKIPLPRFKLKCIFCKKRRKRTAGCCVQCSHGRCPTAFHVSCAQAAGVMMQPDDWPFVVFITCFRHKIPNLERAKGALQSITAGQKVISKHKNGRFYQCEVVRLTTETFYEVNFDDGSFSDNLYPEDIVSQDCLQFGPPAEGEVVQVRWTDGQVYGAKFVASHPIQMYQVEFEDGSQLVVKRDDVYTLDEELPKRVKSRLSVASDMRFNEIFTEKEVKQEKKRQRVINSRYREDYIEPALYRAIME
PLK1 PBD inh – blocks phosphopeptide binding to human PLK1 polo-box domain. AID 720504. Potency, µM, inactives show max response, negative = inhibition, usual class: inhibitors. P53350. 2.8% of 360,000 active. Plk1 PBD binding of FITC phosphopeptide, fluorescence polarization; further: potency means the concentration at half of the fitted maximal effect; series mostly up to about 57 µM; on the % scale 0 is the no-effect control and ±100 the full control effect; nearly all actives have a fitted effect of over 65% in size
The depositor's hits bear a star; u = inconclusive; x = no result given; [ ] = remark or other dose. Shown are actives, neighbours in structure and some others; about 12% of the full set was active somewhere. Unless noted, the call rests on the fitted dose curve; in most records, active means well fitted curve in the direction sought with a large enough effect; inconclusive means small, poorly fitted or top-dose-only effect, or another doubt; inactive means no such curve, though single readings can be large; an effect the other way counts as inactive or inconclusive.

SMILES | HP1b binding inh | PI5P4Ka inh | G9a inh | BAZ2B inh | JMJD2A Tudor inh | PLK1 PBD inh
O=C(NCc1nnnn1-c1ccc(F)cc1)c1cc2ccccc2o1 | x | -11 | x | x | x | -12%
Cc1ccc(NC(=O)Cn2nc(Cc3ccncc3)c3ccccc3c2=O)c(Cl)c1 | 62% | x | -39%[59 µM] | 71µM* | u | x
COc1ccc(C2CC(c3cccc(OC)c3)n3nc(N)nc3N2)cc1 (stereo not drawn) | 45% | 0 | 9% | -2% | -13% | -1%
CC(=O)N1CCc2c(sc(NC(=O)c3ccc([N+](=O)[O-])o3)c2C(N)=O)C1 | x | -65* | x | x | x | u
CCc1ccccc1NC1=NCC(=O)N1Cc1ccc(OC)cc1 | 50% | 1 | 45µM* | u | -13% | -13%
CCOc1ccc(N(CC)S(=O)(=O)N2CCCC(C(=O)NCc3ccccc3Cl)C2)cc1 (stereo not drawn) | 40% | x | -8%[59 µM] | -10% | -7% | x
COc1ccc2nc3oc(C(=O)N(C)c4ccc(Cl)cc4)cc3cc2c1 | 30% | x | -24%[59 µM] | x | -14% | x
Cc1cc(C)c(NC(=O)c2cc(S(=O)(=O)N3CCOCC3)ccc2F)c(C)c1 | 16% | -24 | 4%[59 µM] | -12% | u | 11µM*
COc1ccc(NC(=O)c2c(NCc3sccc3C)sc3c2CCCCC3)c(OC)c1 | -18% | x | 11µM* | 32µM* | u | x
Cc1ccc(-c2nc(S(=O)(=O)c3ccccc3)c(SCC(=O)NCC3CCCO3)o2)cc1 (stereo not drawn) | 7% | -4 | 35µM* | -3% | -13% | -25%
C#CCOCCOCCOCCNc1nc(N2CCN(C(=O)[C@H](CCC(=O)O)n3cc([C@@H](N)[C@H](C)CC)nn3)CC2)nc(N2CCN(C(=O)[C@H](CCC(=O)O)n3cc([C@@H](N)CCSC)nn3)CC2)n1 | 49% | 0 | x | x | 50µM* | -15%
Cc1ccc(N2C(=O)Cc3ccccc3C2=O)cc1 | -7% | -12 | -14% | -22% | -28% | -7%
CC1(C(=O)NS(=O)(=O)c2ccccc2Cl)CCN1C(=O)c1ccccc1 (stereo not drawn) | x | 1 | x | x | x | 4%
CCn1ccnc1CN(C)Cc1cn(-c2cccc(C)c2)nc1-c1cccc(F)c1 | u | 13 | 11µM* | 35µM* | 50µM* | -15%
O=C(CSc1nnc(-c2ccc(C(F)(F)F)cn2)o1)Nc1ccccc1Cl | 50% | 0 | 25% | 18µM* | 20µM* | -11%
O=S(=O)(c1cccs1)N1CN(C2CCCC2)c2nc3ccccc3nc21 | 11% | 0 | u | u | -31% | -2%
c1ccc(COc2ccc(OCCN3CCCC3)cc2)cc1 | 1% | 2 | u | -12% | u | -16%
CCCCc1nc(SCC(=O)Nc2nnc(CCCC)s2)n[nH]1 | 43% | 2 | u | -28% | 3% | 5%
CCOC(=O)C(C)N1C(=O)S/C(=C/c2cc(C)n(-c3ccccn3)c2C)C1=O (stereo not drawn) | -31% | -2 | 7%[12.7 µM] | u | 56µM* | u
Cc1ccccc1CSc1cn(CCNC(=O)c2cccs2)c2ccccc12 | 27% | x | -36%[59 µM] | u | -10% | x
Cc1cc(C(=O)CN2C(=O)NC3(CCCCC3)C2=O)c(C)n1-c1ccc2c(c1)OCO2 | u | -17 | 12%[59 µM] | u | 56µM* | 24µM*
CCOC(=O)c1cc(-c2ccc(F)cc2)n(CCC(=O)Nc2nc3ccc(OC)cc3s2)c1C | -25% | x | -49%[59 µM] | u | 56µM* | x
CCCCCCCCCCCCCCCC(=O)C1=C(O)C(CO)OC1=O (stereo not drawn) | x | x | 10µM* | x | x | x
CC(=O)Nc1ccc(N(C(=O)Cc2cccs2)C(C(=O)NC2CCCC2)c2ccncc2)cc1 (stereo not drawn) | 13%[57 µM] | 7 | 13% | 0% | -9% | -6%
COc1ccc(-c2cc3ccc(OCc4nn[nH]n4)cc3oc2=O)cc1OC | 60% | -26 | 45µM* | -6% | -17% | -5%

Assay outcomes (PubChem BioAssay)
